We go through six compounds from PubChem BioAssay (NCI).

Molecules are shown by their SMILES. Values joined by “and” are separate entries in the source; they are usually repeats but may differ in a detail not shown here. Equal values may be shown once. The panel holds about 83,000 compounds, 20% with a hit somewhere; the sample as a whole holds those more often.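 96-well plates, one dose, 48 hours. Percent growth reported; active if below 10.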 Unmarked numbers belong to inactive results. Active and inactive are the calls of the source.

What all share (test): NCI-60 one-dose screen, 48 h (100 = growth as untreated, 0 = no growth, -100 = all killed)
Holding throughout (details): 10 µM unless noted

Assay [1] deals with DU-145 prostate.
For assay [2], the system named is K-562 leukemia.
For assay [3], the system named is MALME-3M melanoma.
For assay [4], the system named is MDA-MB-231 breast.
Assay [5] has as its system RXF 393 renal.
Assay [6] deals with SF-268 CNS.
Assay [7] concerns SF-295 CNS.
Assay [8] deals with SF-539 CNS.
For assay [9], the system named is UACC-257 melanoma.
Assay [10] concerns M14 melanoma.
In assay [11] the test system is HCT-15 colon.
The subject of assay [12] is HT29 colon.
In assay [13] the test system is SNB-75 CNS.
The subject of assay [14] is SNB-19 CNS.
Assay [15] concerns U251 CNS.
Assay [16] relates to SK-MEL-5 melanoma.
The subject of assay [17] is UACC-62 melanoma.
Assay [18] relates to SK-MEL-28 melanoma.
Assay [19] concerns PC-3 prostate.
The test system of assay [20] is LOX IMVI melanoma.

In the case of `Oc1c(Cl)cc(Cl)c2cccnc12`, the growth in [1] was 85.5% and 71.2%; in assay [2] it was 24.4% and 29%; in assay [3] it was 74.1% and 91.3%; in assay [4], 95.1% and 48.3%; in assay [5] it was 67.1%; in [6], 66.4% and 54%. The growth in assay [7] is 30.3% and 12.3%; in [8], 68.7% and 34.3%; in assay [9], 82.4%; in [10], 63.7% and 53%; in assay [11], 44.6% and 30.1%; in assay [12], 63% and 90.4%. In addition, the growth was 82.6% and 46.2% in [13]; 57.4% and 38.9% in assay [14]; 35.5% in assay [15]; 33.2% and 28.1% in [16]; 58.2% and 49.3% in assay [17]; 83.2% and 65.5% in [18].

For the compound `Nc1ccc(SSc2ccc(N)cc2)cc1`, the growth in assay [1] was 111%; in assay [3], 104%; in assay [4] it was 82.4%; in assay [5], 108%; in assay [6], 106%; in assay [7], 82.6%. Besides, the growth in [8] is 106%; in assay [9], 86.1%; in assay [10], 97.7%; in assay [11], 88.6%; in assay [12], 112%; in assay [13], 102%. Further, the growth in [14] was 109%; in assay [15], 76%; in [19], 84.8%; in [16], 89.6%; in assay [17], 91.1%; in [20], 79.6%. For the same compound, the growth in assay [18] was 114%.

For the compound `Cc1ccc2c(ccc3c[n+]4c5ccccc5ccc4n32)c1`, the growth was 20.7% in [1]; 6.39% (active) in assay [2]; -45.5% (active) in assay [3]; 19.6% in [4]; 28.9% in assay [5]; 1.4% (active) in [6]. The growth in assay [7] was -1.86% (active); in assay [8], -3.04% (active); in assay [9], -36% (active); in assay [10], 2.99% (active); in [11], 79.6%; in [12], 8.52% (active). Moreover, the growth is 8.15% (active) in assay [13]; 2.91% (active) in [14]; -12.4% (active) in assay [15]; -81% (active) in [16]; -48.9% (active) in assay [17]; -28.1% (active) in assay [18].

On to `O[C@H]1[C@H]2c3cc4c(cc3CN3CCC(=C[C@@H]1O)[C@H]23)OCO4`, for which the growth in assay [1] was 9.62% (active); in assay [2], 21.4%; in [3], 41.9%; in [4], 39.6%; in assay [5], 19%; in assay [6], 24.4%. Further, the growth in assay [7] is 34%; in assay [8] it was 14%; in assay [9], 45.7%; in [10], 15.9%; in [11], 21.6%; in [12] it was 18.5%. Besides, the growth in [13] is 23%; in [14], 28.9%; in assay [15] it was 22.5%; in [16], 14.2%; in assay [17] it was 62%; in assay [20], 0.731% (active). Moreover, in assay [18], the growth was 20.7%.

In the case of `CC1=CC(O)C2CC1C2(C)C` (configuration not stated), the growth in assay [1] is 108% and 122%; in [2] it was 96.6% and 93.4%; in assay [3] it was 97.6% and 107%; in assay [4] it was 99.1% and 110%; in [5], 115% and 104%; in assay [6], 104% and 113%. For the same compound, the growth in assay [7] is 103%; in [8], 99.8% and 110%; in assay [9], 95.9% and 110%; in assay [10], 97.3% and 109%; in [11] it was 104% and 112%; in [12] it was 88.2% and 98.1%. In addition, the growth in assay [13] was 84.6% and 95.3%; in [14], 103% and 116%; in assay [15], 100% and 110%; in [16] it was 103% and 104%; in assay [17], 101% and 105%; in [20], 98% and 105%. Besides, the growth in assay [18] was 107% and 115%.

As for `O=Nc1ccccc1N=O`, the growth was 91.2% in assay [1]; 76.4% in assay [2]; 74.9% in assay [3]; 95.8% in assay [4]; 101% in assay [5]; 89.4% in assay [6]. The growth in [7] is 85.9%; in assay [8], 76.2%; in assay [9], 80.9%; in [10], 81.7%; in [11], 51.4%; in assay [12] it was 81.6%. Besides, the growth in assay [13] is 46.6%; in assay [14], 88.6%; in [15] it was 78.3%; in assay [16] it was 87.2%; in [17], 71.2%; in [20] it was 60%. Further, in [18], the growth is 92.9%.
